Among the data in the antibiotic and cytotoxicity screens of Wong et al. (2023) are cytotoxicity call values, retold here.

Among all 39,000 compounds or so, about 3,300 (8.5%) were called active. Many of the other results were omitted from the sample, so actives are more common in it than they were.

The test deals with HepG2. Briefly: cytotoxicity call (relative viability < 0.9). The conditions noted are these: 10 µM.
For `C[C@H]1CN([C@@H](C)CO)C(=O)c2cc(NC(=O)Nc3ccc(F)cc3)ccc2O[C@H]1CN(C)Cc1ccc(C(=O)Nc2ccccc2N)cc1`, the cytotoxicity call is “inactive”. As for `COC(=O)C(CCCN1C(=O)c2ccccc2C1=O)(NC(C)=O)c1nn[nH]n1` (stereo not given), the cytotoxicity call was “active”. On to `CO[C@@H]1CN(C)C(=O)c2cc(NC(=O)C3CCOCC3)ccc2OC[C@H](C)N(Cc2cccnc2)C[C@H]1C`, for which the cytotoxicity call is “inactive”.

On to `CNC(=O)N1CCN(Cc2cnn(C)c2)C[C@]2(CCCC(=O)N2)C1`, for which the cytotoxicity call is “inactive”. With `C[C@H](CO)N1C[C@H](C)[C@H](CN(C)Cc2ccc3c(c2)OCO3)OCCCC[C@H](C)Oc2ccc(NC(=O)Nc3ccc(F)cc3)cc2C1=O`, the cytotoxicity call is “inactive”. As for `C[C@@H]1CN([C@@H](C)CO)C(=O)Cc2cc(NC(=O)NC3CCCCC3)ccc2O[C@H]1CN(C)Cc1ccc(Cl)c(Cl)c1`, the cytotoxicity call was “inactive”.

In the case of `C[C@@H]1CN([C@@H](C)CO)C(=O)Cc2cc(NS(=O)(=O)c3ccccc3)ccc2O[C@@H]1CN(C)Cc1ccc(-c2ccccc2)cc1`, the cytotoxicity call was “active”. Turning to `C[C@H](CO)N1C[C@H](C)[C@H](CN(C)Cc2ccc(Oc3ccccc3)cc2)Oc2ccc(NC(=O)NC3CCCCC3)cc2CC1=O`, the cytotoxicity call was “inactive”. With `CC(C)CC#Cc1ccc2c(c1)O[C@H](CN(C)C(=O)C1CCOCC1)[C@@H](C)CN([C@H](C)CO)S2(=O)=O`, the cytotoxicity call is “inactive”. Consider `C[C@@H]1CN([C@H](C)CO)C(=O)Cc2cc(NS(=O)(=O)c3ccc(Cl)cc3)ccc2O[C@@H]1CN(C)Cc1ccc(C(F)(F)F)cc1`, for which the cytotoxicity call was “inactive”. With `COc1cc(OC)cc(C(=O)N(Cc2ccco2)Cc2cc3ccc(SC)cc3nc2-c2cccc(OC)c2)c1`, the cytotoxicity call is “inactive”. As for `CN(C)CC(=O)N1CC(=O)N2[C@H](CO)[C@H](c3ccc(C#Cc4cccnc4)cc3)[C@@H]2C1`, the cytotoxicity call was “inactive”.

`O=C(C[C@H]1CC[C@H]2[C@@H](COC[C@@H](O)CN2C(=O)Nc2ccc(C(F)(F)F)cc2)O1)NCCc1ccncc1`: the cytotoxicity call was “inactive”.

On to `COc1ccc(NC(=O)N(C)C[C@H]2OCCCC[C@H](C)Oc3ccc(NS(=O)(=O)c4ccc(Cl)cc4)cc3C(=O)N([C@@H](C)CO)C[C@@H]2C)cc1`, for which the cytotoxicity call was “inactive”. Turning to `O=C(O)c1cn2cccc(O)c2n1`, the cytotoxicity call is “inactive”. With `Cc1noc(C)c1NC(=O)N(C)C[C@H]1Oc2ccc(NC(=O)Cn3cnnn3)cc2C(=O)N([C@@H](C)CO)C[C@@H]1C`, the cytotoxicity call is “inactive”. For `Cc1cc(O)cc(=O)o1` the value was “inactive”; for `C[C@@H]1CN([C@H](C)CO)C(=O)c2cc(NC(=O)Nc3cccc4ccccc34)ccc2O[C@H]1CN(C)C(=O)Nc1ccc2c(c1)OCO2`, “inactive”; for `O=C(Nc1ccno1)NN1CCOCC1`, “inactive”.

Consider `C[C@@H]1CN([C@@H](C)CO)C(=O)c2cc(NC(=O)C3CCCCC3)ccc2O[C@@H](C)CCCCO[C@@H]1CN(C)C(=O)Nc1cccc2ccccc12`, for which the cytotoxicity call was “active”. Regarding `C[C@@H]1CN([C@H](C)CO)C(=O)c2cc(NS(=O)(=O)c3ccc(Cl)cc3)ccc2O[C@@H](C)CCCCO[C@@H]1CN(C)C(=O)NC1CCCCC1`, the cytotoxicity call is “active”. Take `O=C(Oc1ccc(C2CCCCC2)cc1)c1cccs1`: the cytotoxicity call is “inactive”. In the case of `COc1cc2c3cc1Oc1cc(ccc1O)CC1c4c(cc(OC)c(O)c4Oc4ccc(cc4)CC3N(C)CC2)CC[N+]1(C)C.Cl.O.O.O.O.O.[Cl-]` (stereo not given), the cytotoxicity call is “inactive”. Take `C[C@H](CO)N1C[C@H](C)[C@@H](CN(C)Cc2ccc(C(F)(F)F)cc2)Oc2ccc(NC(=O)Cc3cn(C)c4ccccc34)cc2C1=O`: the cytotoxicity call was “inactive”. As for `COc1ccc(NC(=O)N(C)C[C@H]2OCCCC[C@H](C)Oc3ccc(NS(=O)(=O)c4ccccc4)cc3C(=O)N([C@@H](C)CO)C[C@@H]2C)cc1`, the cytotoxicity call was “inactive”. The entry for `C[C@@H]1CN([C@H](C)CO)C(=O)c2cccc(NC(=O)Nc3ccccc3)c2O[C@@H]1CN(C)CC1CCCCC1` is “inactive”; for `C[C@@H]1CCCCO[C@H](CN(C)C(=O)Nc2ccc(C(F)(F)F)cc2)[C@H](C)CN([C@@H](C)CO)C(=O)c2cc(NS(=O)(=O)c3ccc(Cl)cc3)ccc2O1` it is “inactive”; for `NC(=O)NCC#Cc1ccc2c(c1)[C@]1(C(=O)N2)[C@H](c2ccc(OCCO)cc2)N2[C@H](c3ccccc3)[C@H](c3ccccc3)OC(=O)[C@H]2[C@@H]1C(=O)N1CCCCCCC1` it is “inactive”. For `CNCC(=O)O`, the cytotoxicity call is “inactive”.

In the case of `COc1ccc(NC(=O)N(C)C[C@H]2OCCCC[C@H](C)Oc3ccc(NC(=O)Nc4ccc5c(c4)OCO5)cc3C(=O)N([C@H](C)CO)C[C@@H]2C)cc1`, the cytotoxicity call is “inactive”. Take `COc1ccccc1S(=O)(=O)N(C)C[C@@H]1Oc2cc(C#CCC(C)C)ccc2S(=O)(=O)N([C@H](C)CO)C[C@@H]1C`: the cytotoxicity call was “active”. For `O=C(C[C@@H]1C[C@H]2c3cc(NC(=O)c4ccc5c(c4)OCO5)ccc3O[C@H]2[C@@H](CO)O1)NCCc1ccccc1`, the cytotoxicity call was “inactive”. For `CC(=O)OC1CCC2(C)C(CCC3C2CC(=O)C2(C)C3CC3OC4(CCC(C)CO4)C(C)C32)C1` (stereo not given) the value was “inactive”. For `O=C(C[C@@H]1CC=CCC[C@@H](Cc2ccc(F)cc2)C(=O)OC[C@@H](Cc2c[nH]c3ccccc23)NC1=O)N[C@@H](CO)Cc1ccccc1`, the cytotoxicity call is “inactive”. Regarding `C[C@@H]1CCCCO[C@H](CN(C)C(=O)Nc2ccc3c(c2)OCO3)[C@H](C)CN([C@@H](C)CO)C(=O)c2cc(NS(=O)(=O)c3ccc(Cl)cc3)ccc2O1`, the cytotoxicity call is “inactive”.

With `C[C@H]1CN([C@@H](C)CO)C(=O)Cc2cc(NC(=O)Nc3cccc4ccccc34)ccc2O[C@@H]1CN(C)Cc1ccc2c(c1)OCO2`, the cytotoxicity call was “inactive”. The entry for `Cn1cc(CN2CCC(C(=O)N[C@@H](c3ccc(F)cc3)c3ccc4ccccc4n3)CC2)c2ccccc21` is “active”; for `Cc1ccc(S[C@]2(C(=O)NC3CC3)CC(=O)N(Cc3cc(C(F)(F)F)cc(C(F)(F)F)c3)[C@@H]2c2ccc(CO)cc2)cc1` it is “inactive”; for `OCC1c2ccccc2-c2ccccc21` it is “inactive”. The entry for `C[C@H](CO)N1C[C@H](C)[C@H](CN(C)S(=O)(=O)c2ccc(Cl)cc2)OCCCC[C@H](C)Oc2ccc(NC(=O)CCC(F)(F)F)cc2C1=O` is “inactive”; for `C[C@H](CO)N1C[C@H](C)[C@@H](CN(C)Cc2ccc(C(=O)O)cc2)Oc2ccc(NC(=O)c3ccncc3)cc2CC1=O` it is “inactive”; for `C[C@@H]1CCCCO[C@@H](CN(C)C(=O)Nc2ccccc2)[C@H](C)CN([C@H](C)CO)C(=O)c2cc(NC(=O)NC3CCCCC3)ccc2O1` it is “inactive”. In the case of `C[C@@H]1CN([C@H](C)CO)C(=O)Cc2cc(NC(=O)Cc3ccccc3)ccc2O[C@@H]1CN(C)S(=O)(=O)c1ccc(F)cc1`, the cytotoxicity call was “inactive”.

Consider `COc1ccc(NC(=O)N(C)C[C@@H]2OCCCC[C@H](C)Oc3ccc(NS(=O)(=O)c4ccc(Cl)cc4)cc3C(=O)N([C@@H](C)CO)C[C@@H]2C)cc1`, for which the cytotoxicity call was “inactive”. The entry for `COc1ccc(CN(C)C[C@@H]2OCCCC[C@@H](C)Oc3ccc(NC(=O)Nc4ccc(OC)cc4)cc3C(=O)N([C@@H](C)CO)C[C@H]2C)cc1` is “inactive”; for `Cc1cc(-c2ccc3ccccc3n2)nc2ccc3ccccc3c12` it is “inactive”; for `Cc1noc(C)c1NC(=O)N(C)C[C@@H]1Oc2ccc(NC(=O)Nc3cccc4ccccc34)cc2C(=O)N([C@H](C)CO)C[C@@H]1C` it is “inactive”. As for `COc1cc2c(cc1OC)-c1onc(-c3ccc(OCCO[Si](C(C)C)(C(C)C)C(C)C)cc3)c1CCCN(C[C@@H](C)OC(=O)NCCCCCC(=O)NO)CC2`, the cytotoxicity call is “active”. For `C[C@H]1CCCCO[C@@H](CN(C)C(=O)Nc2ccc(C(F)(F)F)cc2)[C@@H](C)CN([C@@H](C)CO)C(=O)c2cc(NC(=O)c3ccccc3)ccc2O1`, the cytotoxicity call is “inactive”. Turning to `COc1ccc(CN(C)C[C@@H]2OCCCC[C@H](C)Oc3ccc(NS(=O)(=O)c4ccc(OC)cc4)cc3C(=O)N([C@@H](C)CO)C[C@@H]2C)cc1`, the cytotoxicity call is “active”. On to `C[C@@H]1CCCCO[C@@H](CN(C)C(=O)c2ccccc2)[C@H](C)CN([C@H](C)CO)C(=O)c2cc(NC(=O)Nc3ccccc3)ccc2O1`, for which the cytotoxicity call was “inactive”. In the case of `C[C@@H]1CN([C@@H](C)CO)S(=O)(=O)c2ccc(-c3ccc(C(=O)N(C)C)cc3)cc2O[C@H]1CN(C)C(=O)C1CC1`, the cytotoxicity call was “inactive”. As to `Cc1c(NC(C)C)c(=O)n(-c2ccccc2)n1C.Cl`, the cytotoxicity call is “inactive”.

`C[C@@H](N)C(=O)OC(C)(C)Cc1ccc(Cl)cc1`: the cytotoxicity call is “inactive”. In the case of `COC(=O)CCCCCCC(=O)N/N=C/[C@H](O)[C@H](O)[C@@H](O)[C@H](C)O`, the cytotoxicity call is “inactive”. Regarding `CNC(=O)C[C@H]1CC[C@H]2[C@@H](COC[C@@H](O)CN2C(=O)Nc2ccc3c(c2)OCO3)O1`, the cytotoxicity call was “inactive”.

Consider `Cc1ccc(S(=O)(=O)Nc2ccc3c(c2)C(=O)N([C@@H](C)CO)C[C@@H](C)[C@@H](CN(C)C(=O)Nc2ccc(F)cc2)OCCCC[C@@H](C)O3)cc1`, for which the cytotoxicity call was “inactive”. For the molecule `C[C@@H]1CN([C@H](C)CO)C(=O)c2cc(NS(=O)(=O)c3ccc(F)cc3)ccc2O[C@H]1CN(C)C(=O)Nc1ccc(C(F)(F)F)cc1`, the cytotoxicity call was “inactive”. The entry for `COc1ccc(S(=O)(=O)N[C@H]2CC[C@@H](CC(=O)N3CCC(Cc4ccccc4)CC3)O[C@@H]2CO)cc1` is “inactive”; for `Oc1ccc2ccccc2c1` it is “inactive”. `C[C@H]1CN([C@@H](C)CO)C(=O)c2cc(NC(=O)Cc3ccccc3)ccc2O[C@@H]1CN(C)Cc1ccc(-c2ccccc2)cc1`: the cytotoxicity call is “active”.

For `Cc1noc(C)c1NC(=O)Nc1ccc2c(c1)C(=O)N([C@@H](C)CO)C[C@H](C)[C@@H](CN(C)Cc1ccncc1)OCCCC[C@H](C)O2`, the cytotoxicity call is “inactive”.

Consider `CCOC(=O)C1=C(C)NC(c2ccccc2)=C(C(=O)OCc2ccc([N+](=O)[O-])cc2)[C@@H]1C#Cc1ccccc1`, for which the cytotoxicity call is “inactive”. Take `C[C@H](CO)N1C[C@H](C)[C@@H](CN(C)Cc2ccc(Oc3ccccc3)cc2)Oc2ccc(NC(=O)Nc3ccccc3)cc2C1=O`: the cytotoxicity call was “active”.

For `O=C(C[C@@H]1CC[C@H]2[C@@H](COC[C@@H](O)CN2C(=O)c2cccnc2)O1)NCC1CC1`, the cytotoxicity call was “inactive”. On to `Oc1ccc2ccccc2c1` [beta-NAPHTHOL ], for which the cytotoxicity call was “active”.

Consider `C[C@H]1CN([C@@H](C)CO)C(=O)c2cccc(NC(=O)c3ccc(-c4nccs4)cc3)c2O[C@@H]1CN(C)Cc1ccc(Cl)c(Cl)c1`, for which the cytotoxicity call is “inactive”.

Turning to `C[C@H](CO)N1C[C@H](C)[C@H](CN(C)Cc2ccc(C(F)(F)F)cc2)Oc2c(NC(=O)Nc3cccc4ccccc34)cccc2C1=O`, the cytotoxicity call is “inactive”.

For the molecule `C[C@@H]1CN([C@H](C)CO)C(=O)c2cc(NC(=O)C3CCCCC3)ccc2O[C@@H](C)CCCCO[C@@H]1CN(C)C(=O)CCC(F)(F)F`, the cytotoxicity call is “inactive”.
